Calls of active or inactive are those of the source. The calls were made as follows: active = hit-call score of the fitted dose curve at least 0.9, where 1 is the maximum; inactive = score below 0.9.
Biological target: Transcriptional activator Myb (Homo sapiens) (UniProt P10242)
Assay: ATG_Myb_CIS: Attagene CIS-FACTORIAL HepG2 Assay for human Myeloblastosis (Myb) Proto-Oncogene Transcription Factor (AID 2282986)
Settings: HepG2 Attagene CIS-FACTORIAL Myb reporter transcription; actives raise or lower the signal
Method in brief: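 HepG2 cells were transiently transfected with cis-regulated multiple reporter transcription units reflecting endogenous Myb activity, then exposed to compound for 24 hours. Reporter mRNA was measured by RT-PCR with capillary electrophoresis; bidirectional fitting versus DMSO baseline.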

Transcriptional activator Myb (Homo sapiens), sequence (P10242 whole entry, looked up): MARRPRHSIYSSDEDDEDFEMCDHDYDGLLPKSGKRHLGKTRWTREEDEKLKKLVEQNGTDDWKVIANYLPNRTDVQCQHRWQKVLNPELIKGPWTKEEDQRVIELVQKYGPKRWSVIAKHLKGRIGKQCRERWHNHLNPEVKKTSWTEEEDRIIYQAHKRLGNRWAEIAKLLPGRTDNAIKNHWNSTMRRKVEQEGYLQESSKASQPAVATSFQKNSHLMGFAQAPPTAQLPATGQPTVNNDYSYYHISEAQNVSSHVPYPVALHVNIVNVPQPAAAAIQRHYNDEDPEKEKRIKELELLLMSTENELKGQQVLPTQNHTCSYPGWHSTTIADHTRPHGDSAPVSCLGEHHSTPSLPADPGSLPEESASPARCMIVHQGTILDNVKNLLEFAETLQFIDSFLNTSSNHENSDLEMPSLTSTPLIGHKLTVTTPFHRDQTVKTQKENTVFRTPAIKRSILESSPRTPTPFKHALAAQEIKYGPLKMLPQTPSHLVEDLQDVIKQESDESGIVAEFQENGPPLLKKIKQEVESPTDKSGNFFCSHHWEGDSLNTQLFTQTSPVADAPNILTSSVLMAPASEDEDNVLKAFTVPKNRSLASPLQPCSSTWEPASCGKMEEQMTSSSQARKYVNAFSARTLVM

| Compound | outcome | AC50 |
| --- | --- | --- |
| O=P(O)(O)CN(CP(=O)(O)O)CP(=O)(O)O | inactive | – |
| Clc1nc(Cl)nc(Cl)n1 | inactive | – |
| O=CC=O | inactive | – |
| OCC(O)CCl (configuration not stated) | inactive | – |
| Nc1cccc2ccccc12 | inactive | – |
| CCOC(=O)/C=C(C)/C=C/C[C@@H](C)CCCC(C)C | – | 152 µM (active) |
| ClCc1ccccn1 | inactive | – |
| CC(C)OC(=O)Nc1ccccc1 | inactive | – |
| O=[N+]([O-])c1c(Cl)c(Cl)cc(Cl)c1Cl | inactive | – |
| Cl/C=C/Cl | inactive | – |
| COc1cccc(C=O)c1 | inactive | – |
| NC(=S)Nc1ccccc1 | inactive | – |
| CC(Br)C(=O)O (configuration not stated) | inactive | – |
| C[C@]12CC[C@H](O)CC1=CC[C@@H]1[C@@H]2CC[C@]2(C)C(=O)CC[C@@H]12 | inactive | – |
| Nc1ncc([N+](=O)[O-])s1 | inactive | – |
| Cc1ccccc1N | inactive | – |
| CCCCCCCCC(=O)NCc1ccc(O)c(OC)c1 | inactive | – |
| Cn1sc(Cl)cc1=O | inactive | – |
| CC(C)(C)c1cc(O)ccc1O | inactive | – |
| CC(C)c1cccc(C(C)C)c1O | inactive | – |
| Nc1cccc(Cl)c1 | inactive | – |
| C[C@@H](Oc1ccc(Cl)cc1Cl)C(=O)O | inactive | – |
| ClC1=C(Cl)[C@]2(Cl)[C@H]3[C@H]([C@H]4C=C[C@H]3C4)[C@@]1(Cl)C2(Cl)Cl | inactive | – |
| Cc1cc(Cl)ccc1O[C@H](C)C(=O)O | inactive | – |
| CCCCC(CC)CO[N+](=O)[O-] (configuration not stated) | inactive | – |
| CNC(=O)O/N=C/C(C)(C)S(C)=O (configuration not stated) | inactive | – |
| COc1cc(OC)nc(NC(=O)NS(=O)(=O)c2ncccc2C(=O)N(C)C)n1 | inactive | – |
| COP(=S)(OC)Oc1c(Cl)cc(C)cc1Cl | inactive | – |
| O=C(NCO)NCO | inactive | – |

Biological target: Nuclear respiratory factor 1 (Homo sapiens) (UniProt Q16656)
Assay: ATG_NRF1_CIS: Attagene CIS-FACTORIAL HepG2 Assay for human Nuclear Respiratory Factor 1 (NRF1) Orphan Gene (AID 2282987)
Settings: HepG2 NRF1 cis-element reporter, Attagene multiplex; actives raise or lower the signal
Method in brief: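 HepG2 cells transiently transfected with multiple reporter transcription units under cis-regulatory promoter control, so endogenous transcription-factor activity is read. After 24 h compound exposure, reporter mRNA quantified by RT-PCR, fluorescent labelling, HpaI digestion and capillary electrophoresis; bidirectional fitting versus DMSO.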

Nuclear respiratory factor 1 (Homo sapiens), sequence (Q16656 whole entry, looked up): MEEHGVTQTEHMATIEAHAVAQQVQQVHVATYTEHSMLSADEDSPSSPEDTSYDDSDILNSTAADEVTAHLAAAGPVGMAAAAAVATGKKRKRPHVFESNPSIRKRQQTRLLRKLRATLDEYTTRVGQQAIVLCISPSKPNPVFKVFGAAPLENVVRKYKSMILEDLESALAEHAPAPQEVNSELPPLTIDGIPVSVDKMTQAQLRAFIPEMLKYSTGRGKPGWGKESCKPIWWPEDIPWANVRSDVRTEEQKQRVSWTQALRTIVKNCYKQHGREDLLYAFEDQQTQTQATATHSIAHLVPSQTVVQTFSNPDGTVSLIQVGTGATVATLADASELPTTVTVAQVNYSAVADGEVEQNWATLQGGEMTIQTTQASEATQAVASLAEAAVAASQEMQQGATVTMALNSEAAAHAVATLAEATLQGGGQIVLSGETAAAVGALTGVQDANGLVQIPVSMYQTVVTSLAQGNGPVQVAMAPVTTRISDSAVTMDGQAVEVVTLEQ

| Compound | outcome | AC50 |
| --- | --- | --- |
| O=P(O)(O)CN(CP(=O)(O)O)CP(=O)(O)O | inactive | – |
| Clc1nc(Cl)nc(Cl)n1 | inactive | – |
| CC(C)(c1ccc(OCC2CO2)cc1)c1ccc(OCC2CO2)cc1 (configuration not stated) | inactive | – |
| CNC | inactive | – |
| Nc1cccc2ccccc12 | inactive | – |
| ClCc1ccccn1 | inactive | – |
| CC(C)OC(=O)Nc1ccccc1 | inactive | – |
| NNC(=S)NN | inactive | – |
| CCOP(=O)(CN(CCO)CCO)OCC | inactive | – |
| COc1cccc(C=O)c1 | inactive | – |
| NC(=S)Nc1ccccc1 | inactive | – |
| O=Cc1cccc(Oc2ccccc2)c1 | inactive | – |
| CC(Br)C(=O)O (configuration not stated) | inactive | – |
| C[C@]12CC[C@H](O)CC1=CC[C@@H]1[C@@H]2CC[C@]2(C)C(=O)CC[C@@H]12 | inactive | – |
| CCCCCCCCSC(=O)Oc1cc(Cl)nnc1-c1ccccc1 | inactive | – |
| Nc1ncc([N+](=O)[O-])s1 | inactive | – |
| Cc1ccccc1N | inactive | – |
| Cn1sc(Cl)cc1=O | inactive | – |
| CC(C)(C)c1cc(O)ccc1O | inactive | – |
| CC(C)c1cccc(C(C)C)c1O | inactive | – |
| ClC1=C(Cl)[C@]2(Cl)[C@H]3[C@H]([C@H]4C=C[C@H]3C4)[C@@]1(Cl)C2(Cl)Cl | inactive | – |
| O=C(CCl)CCl | – | 56 µM (active) |
| CCCCC(CC)CO[N+](=O)[O-] (configuration not stated) | inactive | – |
| CNC(=O)O/N=C/C(C)(C)S(C)=O (configuration not stated) | inactive | – |
| COc1cc(OC)nc(NC(=O)NS(=O)(=O)c2ncccc2C(=O)N(C)C)n1 | inactive | – |
| C=C(C)C(=O)[O][Sn]([CH2]CCC)([CH2]CCC)[CH2]CCC | inactive | – |
| COP(=S)(OC)Oc1c(Cl)cc(C)cc1Cl | inactive | – |
| O=C(NCO)NCO | inactive | – |

From PubChem BioAssay (EPA / NIEHS)
